The structures appear in SMILES notation. Records with an inconclusive call do not appear. Calls of active or inactive are those of the source. The call rests on the fitted dose curve; in most records, active means well fitted cell-killing curve with a large enough effect; inconclusive means small, poorly fitted or top-dose-only effect, or effect the other way; inactive means no such curve, though single readings can be large or run the other way.
Potency means the concentration at half of the fitted maximal effect.

The assay is described as follows: Viability qHTS for spleen associated tyrosine kinase inhibitor (SYKi) drug resistant MV4-11 cells (AID 1963824). Further: nearly all actives have a fitted effect of over 35% in size. The conditions noted are these: SYKi-resistant MV4-11 viability, CellTiter-Glo, 72 h; series mostly up to 45 µM; viability, % of control: at the top concentration. The method, boiled down:
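CellTiter-Glo luminescence, read 10 min after reagent addition, reports viability after a 72 hr compound exposure. Cells are an MV4-11 line made resistant to SYK inhibition, seeded at 500 per well onto compound-containing plates.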
Background: In qHTS, concentration-response curves come from the screen itself.
For the compound `Cc1nc(Nc2n[nH]c3c2CN(C(=O)NC(CN(C)C)c2ccccc2)C3(C)C)c2sccc2n1` (stereo unspecified), the Potency is 0.0164 µM (active).

Consider `C=C1CC[C@H]2[C@@](C)(CCC(OC3OC(CO)C(O)C(O)C3O)[C@@]2(C)CO)C1C(=O)CC1=CCOC1=O` (stereo partly specified), for which the “viability, % of control” value is 85.6% [at 17.3 µM] (inactive).

For the compound `C[C@@H](Oc1cc(-n2cnc3ccc(OC4CCN(C)CC4)cc32)sc1C(N)=O)c1ccccc1Cl`, the Potency is 0.013 µM (active).

Consider `COC(=O)c1ccccc1O[C@@H]1O[C@H](CO)[C@@H](O)[C@H](O)[C@H]1O[C@@H]1O[C@@H](C)[C@H](O)[C@@H](O)[C@H]1O`, for which the “viability, % of control” value is 95% [at 17.3 µM] (inactive).

Turning to `C=C1CC2C(C)(CCC(=O)O)C(C(C)(C)O)CCC2(C)C2C(=O)OC(C)(C(=O)OC)C(=O)C12C` (stereo unspecified), the “viability, % of control” value was 77.9% [at 17.3 µM] (inactive).

`Cc1nc2sccn2c(=O)c1CCN1CCC(=C(c2ccc(F)cc2)c2ccc(F)cc2)CC1`: the Potency is 11.9 µM (active).

Regarding `Cc1cc(CN)cc(C)c1NC(=O)c1ccc(-c2cc(Cl)ccc2Cl)o1`, the Potency is 9.2 µM (active).

For the compound `CC(C)n1cnc2c(Nc3cccc(Cl)c3)nc(NCCO)nc21`, the Potency was 1.84 µM (active).

`COc1cc(O)cc(C)c1C(=O)OC1C(CO)OC(OC2C(O)C(O)C(O)C(O)C2O)C(O)C1O` (stereo unspecified): the “viability, % of control” value was 63.5% [at 17.3 µM] (inactive).

For `CC1(C)[C@@H]2CC=C(CO[C@@H]3O[C@H](CO[C@@H]4OC[C@H](O)[C@H](O)[C@H]4O)[C@@H](O)[C@H](O)[C@H]3O)[C@H]1C2`, the “viability, % of control” value was 99.9% [at 17.3 µM] (inactive).

Regarding `O=C(O[C@H]1[C@@H]2C=CO[C@@H](O[C@@H]3O[C@H](CO)[C@@H](O)[C@H](O)[C@H]3O)[C@@H]2[C@@]2(CO)O[C@@H]12)c1ccc(O)c(O)c1`, the “viability, % of control” value is 103% [at 17.3 µM] (inactive).

In the case of `CC(C)=CCc1c(O)cc2oc3cc(C)cc(O)c3c2c1C`, the Potency is 23.1 µM (active).

For the compound `CC(C)c1ccc(NC(=O)C(c2ccccc2)N(C)C(=O)Cc2c[nH]c3ccccc23)cc1` (stereo unspecified), the Potency is 18.4 µM (active).

Turning to `C[C@@]1(O)[C@H](O)[C@@H](CO)O[C@H]1n1ccc(N)nc1=O`, the Potency is 13 µM (active).

For the compound `CCC(C)/C=C(C)/C=C/C1=CC2=C(Cl)C(=O)C(C)(OC(C)=O)C(=O)C2=CN1C(CCCN=C(N)N)C(=O)O` (stereo unspecified), the “viability, % of control” value is 78.7% [at 17.3 µM] (inactive).

In the case of `OC(CNCCc1c[nH]c2ccccc12)Cn1c2ccccc2c2ccccc21` (stereo unspecified), the Potency was 5.17 µM (active).

Turning to `CC(=O)N[C@H](Cc1c[nH]c2ccccc12)C(=O)OCc1cc(C(F)(F)F)cc(C(F)(F)F)c1`, the Potency is 23.1 µM (active).

In the case of `CC[C@H]1OC(=O)[C@](C)(F)C(=O)[C@H](C)[C@@H](O[C@@H]2O[C@H](C)C[C@H](N(C)C)[C@H]2O)[C@](C)(OC)C[C@@H](C)C(=O)[C@@H](C)[C@H]2N(CCCCn3cc(-c4cccc(N)c4)nn3)C(=O)O[C@]12C`, the Potency was 10.3 µM (active).

Take `C/C=C(\C)C(=O)OC1C2(O)CC3=C4CC(=O)OC(c5ccoc5)C4(C)CCC3C(C)(C2=O)C(C(OC(C)=O)C(=O)OC)C1(C)C` (stereo unspecified): the Potency is 4.85 µM (active).

Consider `NCC(CNc1nc(Nc2cccc(NC(=O)N3CCCC3)c2)ncc1I)C(=O)c1cccs1` (stereo unspecified), for which the Potency is 0.231 µM (active).

In the case of `CC1=C2C[C@H]3OC(=O)[C@H](O)[C@@]4(O)[C@@H](C)[C@@H](O)[C@H](O)C([C@@]2(C)[C@H](O)[C@@H](O)C1)[C@@]34C` (stereo partly specified), the Potency is 14.3 µM (active).

In the case of `C=CC(=O)N1CCCC(n2nc(-c3ccc(Oc4ccccc4)cc3)c3c(N)ncnc32)C1` (stereo unspecified), the Potency was 1.16 µM (active).

With `CC[C@@H](C)[C@@H]1OC2(C=C[C@H]1C)C[C@@H]1C[C@H](C/C=C(\C)[C@H](O[C@H]3C[C@H](OC)[C@H](O[C@H]4C[C@H](OC)[C@H](NC(C)=O)[C@H](C)O4)[C@H](C)O3)[C@H](C)/C=C/C=C3\CO[C@H]4[C@H](O)C(C)=C[C@@H](C(=O)O1)[C@@]34O)O2` (stereo partly specified), the Potency is 2.27 µM (active).

As to `COc1cc(O)c2c(c1)C1(OC2=O)C(C)=CC(=O)C1O` (stereo unspecified), the Potency is 16.4 µM (active).

Turning to `CC12CCC(=O)C=C1C(O)CC1C2C(O)CC2(C)C1CC[C@]2(O)C(=O)CO` (stereo partly specified), the viability, % of control was 90% [at 9.25 µM] (inactive).

As to `CCC(=O)N1CCc2cc(OC)c(O)cc2C1`, the “viability, % of control” value was 95.8% (inactive).

Regarding `CC[C@@H]1[C@H]2CCCCN3C(=O)C[C@H]([C@@H]4[C@H]1OC(=O)[C@H]4C)[C@@H]23`, the “viability, % of control” value is 77.3% (inactive).

Take `CC(C)c1onc(-c2c(Cl)cccc2Cl)c1COc1ccc(/C=C/c2cccc(C(=O)O)c2)c(Cl)c1`: the Potency was 14.8 µM (active).

As for `Cc1ccc(S(=O)(=O)NCc2ccc(C(=O)NCCN(Cc3ccccc3)C(C)C)cc2)cc1`, the Potency is 14.6 µM (active).

Take `NS(=O)(=O)c1ccc(N=Nc2c(O)[nH]c3ccc(Br)cc23)cc1`: the Potency was 1.03 µM (active).

Consider `COCC(=O)NC/C=C/c1ccc2ncnc(Nc3ccc(Oc4ccc(C)nc4)c(C)c3)c2c1`, for which the Potency is 9.2 µM (active).

Source of the values: PubChem BioAssay (NCATS).
